Assay outcomes from PubChem BioAssay.
MEKK2 mut-MEK5: signal of MEK5 binding to mutant human MEKK2 PB1 domain; bead flow cytometry, Alexa488-MEK5 binding to MEKK2 mutant; percent response, % at 10 µM; hit rate 0.35% among 290,000; in the data active means percent response above about 24%, passing the limit was not always enough
MEKK3 PB1 HTS: MEKK3-MEK5 PB1 interaction, increase or decrease. Q99759. bead-based flow cytometry, Alexa488-MEK5 binding to MEKK3; actives lie on both sides; 0 = blocked by unlabeled MEK5, 100 = vehicle. binding response (% of control), % at 10 µM. hit rate 1.4% among 290,000;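 active means binding response more than 3 SD above or below the average of its plate-row segment, actives on both sides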;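 further: Alexa488 bead fluorescence after subtracting the streptavidin-only scavenger bead signal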
MEKK2 WT-MEK5: raises or lowers MEK5 binding to wildtype human MEKK2 PB1 domain; Q9Y2U5; bead flow cytometry, Alexa488-MEK5 binding to MEKK2 WT; actives lie on both sides; binding response (% of control), % at 10 µM; hit rate 1.1% among 290,000; AID 1531; in the data active means binding response below about 67% or above about 130%
UBC13 inh: human UBC13 polyubiquitination inhibition; inhibition, % at 20 µM; hit rate 0.47% among 330,000; UBC13 polyubiquitin chain formation, TR-FRET; P61088; in the data active means inhibition above about 45%, passing the limit was not always enough
Target sequence (P61088 whole entry, looked up): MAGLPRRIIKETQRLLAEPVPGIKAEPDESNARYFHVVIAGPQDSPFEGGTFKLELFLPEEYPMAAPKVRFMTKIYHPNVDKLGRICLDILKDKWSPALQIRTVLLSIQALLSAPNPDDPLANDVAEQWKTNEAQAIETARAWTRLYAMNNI
Rce1 inh: blocks yeast Ras-converting enzyme; Q03530; yeast membranes, quenched prenylated peptide cleavage fluorescence; calls only; hit rate 0.27% among 290,000; AID 2563;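 active means fall in fluorescence gain of 50% or more versus controls, with final raw signal at or below 3038400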;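 further: plate controls were neutral control wells for no effect and wells lacking membranes for full effect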
Target sequence (Q03530 whole entry, looked up): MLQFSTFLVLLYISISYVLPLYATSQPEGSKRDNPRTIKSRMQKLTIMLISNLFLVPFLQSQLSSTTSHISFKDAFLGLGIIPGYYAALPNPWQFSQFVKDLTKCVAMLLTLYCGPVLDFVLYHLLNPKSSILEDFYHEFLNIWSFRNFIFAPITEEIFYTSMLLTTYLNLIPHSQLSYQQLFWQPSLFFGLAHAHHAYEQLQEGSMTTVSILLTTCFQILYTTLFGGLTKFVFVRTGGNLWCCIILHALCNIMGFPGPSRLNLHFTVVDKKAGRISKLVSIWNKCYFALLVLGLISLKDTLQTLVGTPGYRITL
MEKK2wt confirm: raises or lowers MEK5 binding to wildtype human MEKK2, retest | shares compounds with MEKK3 PB1 HTS | bead flow cytometry, Alexa488-MEK5 binding to MEKK2 WT; actives lie on both sides | AID 1892 | hit rate 2.4% among 5,900 | binding response (% of control), % at 10 µM; in the data active means binding response below about 16% or above about 210%; inactive means in between
MEKK2mut-MEK5: signal of MEK5 binding to mutant human MEKK2, retest. percent response, % at 10 µM. shares compounds with MEKK3 PB1 HTS. hit rate 2% among 5,900. bead flow cytometry, Alexa488-MEK5 binding to MEKK2 mutant; in the data active means percent response mostly above about 71%, no sharp cut-off; inactive means mostly below about 38%;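 further: higher means compound restores mutant binding toward wildtype level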
MEKK3-MEK5 inh: MEKK3-MEK5 PB1 inhibition, single concentration confirmation; AID 1894; shares compounds with MEKK3 PB1 HTS; binding response (% of control), % at 10 µM; hit rate 1.8% among 5,900; bead flow cytometry, Alexa488-MEK5 binding to MEKK3; active compounds read low;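 active means binding response below 72% of control, or above a set upper limit, though filed actives all read lower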;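 further: 100% = DMSO only wells and 0% = binding blocked by excess unlabeled MEK5; lower values mean stronger disruption of MEK5 binding to MEKK3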
* hit, by the source's call; i = inactive; · = not tested or not shown; [ ] = dose if it differs, or a comment. Rows were chosen to be rich in hits. Some 2.5% of all compounds tested hit in one or more screens of this group.

SMILES | MEKK2 mut-MEK5 | MEKK3 PB1 HTS | MEKK2 WT-MEK5 | UBC13 inh | Rce1 inh | MEKK2wt confirm | MEKK2mut-MEK5 | MEKK3-MEK5 inh
CCOc1cccc(C(=O)NC(=S)Nc2ccc(N3CCN(CC)CC3)cc2)c1 | 12 | 108 | 130 | 10 | i | · | · | ·
COCCCNC(=O)C1C2C=CC3(CN(Cc4ccc(C)cc4)C(=O)C13)O2 (stereo unspecified) | 9 | 105 | 109 | -3 | i | · | · | ·
CCOCc1nnc(NC(C)=O)s1 | 5 | 101 | 105 | -7 | i | · | · | ·
O=C(CSc1ccccc1)NCCCc1ccccc1 | -6 | 115 | 112 | -7 | i | · | · | ·
Cn1c(CCN2CCCCC2)nc2cc(NC(=O)COc3ccc(Cl)cc3)ccc21 | 4 | 100 | 114 | 16 | i | · | · | ·
O=C(CSc1nc2c(c(=O)n1-c1ccc(F)cc1)SCC2)NCc1ccco1 | 4 | 124* | 120 | -3 | · | 103 | -1 | 100
Cc1cc(CC(C)C)n(-c2nc3ccccc3c(=O)n2OCC(=O)N(C)C)n1 | 4 | 102 | 100 | -3 | i | · | · | ·
CC(NC(=O)/C=C/c1cnc2ccccc2n1)C12CC3CC(CC(C3)C1)C2 (stereo unspecified) | 0 | 134* | 102 | -12 | i | 97 | 0 | 104
CCC(C)n1c(=O)c(C(=O)Nc2ccccc2S(N)(=O)=O)c(O)c2ccccc21 (stereo unspecified) | 3 | 106 | 107 | 44 | i | · | · | ·
COc1ccc(C2CC2C(C)=O)cc1 (stereo unspecified) | 5 | 134* | 121 | 1 | i | 98 | 0 | 102
O=C(CSc1ccc(-c2ccco2)nn1)NCc1ccc(F)cc1 | 0 | 112 | 100 | 2 | i | · | · | ·
Nc1nonc1C(=O)NCCNCc1c(OCc2ccccc2F)ccc2ccccc12 | 26* | 111 | 164* | 12 | i | 146 | 19 | 106
O=C(COc1cccnc1[N+](=O)[O-])N1CCN(S(=O)(=O)c2ccccc2)CC1 | 1 | 145* | 109 | -2 | i | 105 | 6 | 102
NNC1=N[C@H]2CS(=O)(=O)C[C@H]2S1 | 0 | 101 | 100 | -5 | i | · | · | ·
O=C(CSc1nnnn1-c1cccc(O)c1)NC1CC1 | 4 | 101 | 105 | -2 | i | · | · | ·
O=C(OCc1ccccc1)/C(=C/c1ccc(Cl)cc1)NC(=O)c1ccccc1Cl | 24* | 109 | 111 | 2 | i | 102 | -5 | 103
Cc1nc(N2CCCCC2)c2c(C)c(C(=O)Nc3cccc(C(F)(F)F)c3)sc2n1 | -4 | 106 | 116 | 37 | i | · | · | ·
CCOC(=O)c1nc2ccccc2nc1C | 0 | 143* | 108 | -6 | i | 103 | 8 | 102
CCc1ccc(NC(=O)CN(C(=O)N2CCN(CC)CC2)S(=O)(=O)c2ccc(C)cc2)cc1 | · | · | · | -2 | i | · | · | ·
Cc1ccc(NC(=O)CN(C)C2CCCCC2)cc1Cl | 4 | 106 | 108 | 2 | i | · | · | ·
CCOC(=O)C[C@H]1c2ccccc2S(=O)(=O)N1Cc1cccc(C(F)(F)F)c1 | 2 | 109 | 104 | 4 | i | · | · | ·
CSCCC(NC(=O)COc1ccccc1)C(=O)NCCOc1ccc(C)cc1 (stereo unspecified) | -1 | 101 | 101 | -4 | i | · | · | ·
CC(Oc1ccccc1)C(=O)N1CCC2(CC1)CC(=O)c1ccccc1O2 (stereo unspecified) | · | · | · | 3 | i | · | · | ·
COc1ccc(NC(=O)CN(C)C(=O)CCCc2nc3ccccc3s2)cc1 | · | · | · | 4 | i | · | · | ·
C=CCN1c2ccccc2[C@]23C[C@@H](C(=O)OC)N(C(=O)c4cc(C)oc4C)C2=NC(C(=O)OC)=C(C(=O)OC)[C@H]13 | 2 | 127 | 147* | 1 | i | 94 | -4 | 93
SMILES | MEKK2 mut-MEK5 | MEKK3 PB1 HTS | MEKK2 WT-MEK5 | UBC13 inh | Rce1 inh | MEKK2wt confirm | MEKK2mut-MEK5 | MEKK3-MEK5 inh
COc1ccccc1C1c2ccc3ccccc3c2Oc2ncn(CCN(C)C)c(=N)c21 (stereo unspecified) | 32* | 115 | 153* | 37 | i | 150 | 29 | 107
Cc1ccc(NC(=O)CSc2nnnn2C2CC2)cc1S(=O)(=O)N1CCOCC1 | · | · | · | -2 | · | · | · | ·
NS(=O)(=O)c1ccc(-c2ccc(/C=C3\SC(=S)N(C4CCS(=O)(=O)C4)C3=O)o2)cc1 (stereo unspecified) | -31 | 78 | 56*[inhibitor] | -41 | i | 76 | -12 | 98
CC[n+]1c(/C=C/C=C/N(C(C)=O)c2ccccc2)sc2ccccc21 | -16 | 2.0*[inhibitor] | · | -241 | i | 13*[inhibitor] | 7 | 87
Cc1c(Cl)ccc2sc(NC(=O)CN3C(=O)c4ccccc4C3=O)nc12 | -9 | 64*[inhibitor] | 76 | -20 | i | 98 | 6 | 98
COc1ccc(CNC(=O)C2CC(c3cccc(OC)c3)=NO2)cc1 (stereo unspecified) | -4 | 82*[inhibitor] | 89 | -1 | i | 103 | 0 | 102
COc1ccc(CNCCC(c2ccccc2)c2ccc(OC(C)C)cc2)cc1OC (stereo unspecified) | 22 | 106 | 151* | 23 | i | 147 | 34 | 110
O=C(/C=C\c1cn(-c2ccccc2)nc1-c1ccccc1)Nc1nccs1 | 0 | 140* | 104 | 0 | i | 104 | 2 | 104
C=CCC1C=C(C)CC(CC=C)N1 (stereo unspecified) | 0 | 106 | 108 | 2 | i | · | · | ·
COC/C=C/C1=CC2=CC(=O)C(C)(OC(=O)c3cnc4ccccc4n3)C(=O)C2=CN1c1ccccc1 (stereo unspecified) | 4 | 95 | 94 | -31 | i | · | · | ·
COc1ccc(C)c2sc(N(CCCN(C)C)C(=O)c3ccc(S(=O)(=O)N4CCc5ccccc5C4)cc3)nc12 | · | · | · | · | i | · | · | ·
COc1ccc2nc(N(CCN(C)C)C(=O)c3ccc(C(=O)c4ccccc4)cc3)sc2c1 | 24* | 108 | 146* | 20 | i | 148 | 18 | 102
O=C(CSc1cccc[n+]1[O-])N1CCCc2ccccc21 | -18 | 70 | 25*[inhibitor] | 6 | i | 99 | -1 | 101
CCCCOc1ccc(CONS(=O)(=O)c2ccc(NC(C)=O)cc2)cc1Cl | 1 | 160* | 106 | 7 | i | 106 | -1 | 106
Cc1ccc(/C=N/NC(=O)CCCOc2ccc(Cl)cc2Cl)cc1 | -1 | 137* | 101 | 13 | i | 98 | -6 | 98
CN(C)CCCN(C(=O)COc1ccc(Cl)cc1)c1nc2cc3c(cc2s1)OCO3 | 35* | 107 | 179* | 35 | i | 176 | 41 | 109
CSc1cccc(NC(=S)NCCCN2CCN(c3ccc(F)cc3)CC2)c1 | 18 | 115 | 142* | 9 | i | 134 | 9 | 103
COCCN(C(=O)CSc1nnc(-c2ccccc2F)o1)c1c(N)n(CC(C)C)c(=O)[nH]c1=O | · | · | · | 5 | i | · | · | ·
CSCCC(NC(=O)/C(=C/c1ccc(F)cc1)NC(C)=O)C(=O)O (stereo unspecified) | -2 | 95 | 96 | 2 | i | · | · | ·
